PG9 binder = PG9 antibody binding by small molecule. AID 624416. TR-FRET gp120-PG9 antibody binding. inhibition, % at 6.7 µM. 0.43% of 360,000 active; in the data active = inhibition above about 8.5%
Granule exo inh = blocks lytic granule exocytosis; TALL-104 LAMP-1 surface exposure, flow cytometry; cells stimulated with thapsigargin and PMA; inhibition, % at 10 µM; 0.66% of 360,000 active; AID 651702;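 active = inhibition above about 55%, limit read from the data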
ABCB6 inh 2 = blocks the human ABCB6 transporter. Q9NP58. K562-ABCB6 porphyrin accumulation, flow cytometry, 1 h; stronger effect = lower value. fluorescence ratio to DMSO, % at 10 µM. 0.19% of 360,000 active. AID 602162;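 active = fluorescence ratio to DMSO below 75%, the collection mean minus 3 SD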;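 also: signal is porphyrin accumulated inside mitochondria; lower ratio means ABCB6 inhibition with less porphyrin fluorescence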
rCAG RNA binder = r(CAG) repeat RNA binding; AID 651821; inhibition, % at 3 µM; TO-PRO-1 dye displacement fluorescence; 1.3% of 370,000 active;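 active = inhibition above the plate cutoff, the mean of all test compounds on that plate plus 3 SD, cut at about 35% in these data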;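 also: higher means more dye released from RNA so lower well fluorescence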
Granule exo CP1 = lytic granule exocytosis inhibition | shares compounds with Granule exo inh | TALL-104 cells, LAMP-1 externalization, flow cytometry; stimulated with PMA plus thapsigargin | inhibition, % at 10 µM | 11% of 1,500 active | AID 651954; in the data active = inhibition above about 60%
Numbers stand for hits; . = inactive; / = not tested or not shown; ! = not active in a repeat. Hits are enriched below; roughly 2.5% of the tested compounds scored in any of these assays.

SMILES	PG9 binder	Granule exo inh	ABCB6 inh 2	rCAG RNA binder	Granule exo CP1
COc1ccc(N(CC(=O)NCc2ccccc2OC)S(=O)(=O)c2ccccc2)cc1	.	75	.	.	.
CC1(C2CC2)NC(=O)N(CC(=O)N2CCN(c3ccc(F)cc3)CC2)C1=O (configuration not stated)	.	.	.	.	/
CCn1c2ccccc2c2cc(NC(=O)C(C)C)ccc21	.	.	.	.	/
CC(=O)Nc1cccc(-n2c(=O)n(Cc3ccccc3)c(=O)c3[nH]cnc32)c1	.	56	.	.	.
CCOC(=O)c1c(-c2ccccc2)oc2ccc(OCC(O)CN(C)C)cc12 (configuration not stated)	.	83.7	.	.	.
O=C(N[C@@H](Cc1ccc(O)cc1)C(=O)O)c1ccncc1	.	.	.	.	/
COc1ccc(OC)c(NC(=O)Nc2ccc(O)c3ccccc23)c1	.	82	.	.	.
COc1ccc(C(=O)C(=O)c2ccc(OCCO)cc2)cc1	.	.	.	.	/
CCCCCCN1C[C@H](n2cc(-c3ccc(F)cc3)nn2)[C@@H](O)C[C@@H]1c1ccc(Cl)cc1	.	58.5	.	.	.
Cc1cccc(NC(=O)CSc2nc(-c3ccccc3)c(C#N)c(=O)[nH]2)c1C	.	.	.	.	/
COCCCn1c(=NC(=O)c2ccccc2)c(C#N)cc2c(=O)n3cccc(C)c3nc21	.	.	.	.	/
CCC(c1nc2ccccc2[nH]1)n1c(C)nc2ccccc21 (configuration not stated)	.	/	/	.	/
CCOC(=O)c1nnc(-c2ccccc2)nc1Sc1c(Cl)cccc1Cl	.	96	.	.	.
CCCCNc1c(-c2ccc(OC)c(SC3CCCCC3)c2)nc2ccc(C)cn12	.	86!	.	.	77
O=CNc1cc(-c2ccsc2)cn2c(-c3ccccc3)cnc12	.	71	.	.	82
CCn1c(SCC(=O)Nc2ccc(N3CCOCC3)cc2)nnc1-c1ccco1	.	.	.	.	/
COCCNc1nc(NCc2ccc(NC(C)=O)cc2)c2sc(-c3ccccc3)cc2n1	.	.	.	.	/
C=CCOc1ccc(C(=O)c2ccccc2)c(OCC(=O)NC2(C#N)CCCC2)c1	.	61	.	.	.
Brc1ccccc1OCCNCc1ccccc1	.	.	.	.	/
CC(=O)Nc1ccc(C(=O)CN2CCN(c3ccccc3)CC2)cc1	.	.	.	.	/
CCN(CC)S(=O)(=O)c1ccc(S(=O)(=O)N2CCC(N3CCCCC3)CC2)cc1	.	62	.	.	.
Cc1nn(C)cc1/C=N/NC(=O)Cn1cncn1	.	.	.	.	/
COc1ccccc1Cc1c(-c2ccco2)nc2ccc(Cl)cn12	.	82	.	.	.
COc1ccc2nc(C)[nH]c(=O)c2c1	.	.	.	.	/
CCCCC[C@@H](C)N1C[C@@H](COCc2ccccc2)Oc2cc(N3CC[C@@H](N(C)C)C3)ccc2S1(=O)=O	.	58	.	.	68
SMILES	PG9 binder	Granule exo inh	ABCB6 inh 2	rCAG RNA binder	Granule exo CP1
Cn1c(=O)c2[nH]c(NN=Cc3ccc(Br)cc3)nc2n(C)c1=O	.	.	.	.	/
CC1(OC(=O)CCc2ccccc2)C(=O)C=C2C=C(c3ccc(C#N)cc3)N(C(CO)CO)C=C2C1=O (configuration not stated)	.	70.6	.	.	.
Cc1cccc(C)c1NC(=O)CSc1nc(C2CC2)nc2ccccc12	.	.	.	.	/
COc1ccc(F)cc1CN1CCN(c2ncnc3scc(-c4ccccc4)c23)CC1	.	70	.	.	.
O=S(=O)(Nc1cc(Sc2ncn[nH]2)c(O)c2ccccc12)c1ccccc1	.	101	.	.	103
N#Cc1c(N(CCO)CCO)nc(N)c2c(N)nc3c(c12)CC(=O)N3Cc1cccs1	/	.	.	/	/
